Values joined by “and” are separate entries in the source; they are usually repeats but may differ in a detail not shown here. Equal entries are not always repeated. Inconclusive results are not listed. Some structures have more than one record in an assay (separate samples or runs), and their calls can disagree. Active and inactive are the calls of the source. The call rests on the fitted dose curve; in most records, active means well fitted curve in the direction sought with a large enough effect in the repeat runs; inconclusive means weak or mixed curves; inactive means no such curve, though single readings can be large; an effect the other way counts as inactive or inconclusive.
Columns and labels:
[1] = qHTS RealTime-Glo MT Cell Viability Assay in HEK293 cells - 16 hour (AID 1224872); further: nearly all actives have a fitted effect of over 50% in size; further: potency means the concentration at half of the fitted maximal effect; on activity change, negative = cytotoxicity: top concentration of the series differs between compounds
In short: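 Quantitative high-throughput screen of the Tox21 10K library in HEK293: cells and RealTime-Glo reagents plated together, compound added at 5 h, luminescence monitored through 40 h at 37 C.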

[2] = qHTS RealTime-Glo MT Cell Viability Assay in HepG2 cells - 8 hour (AID 1224873); further: nearly all actives have a fitted effect of over 55% in size; further: potency means the concentration at half of the fitted maximal effect
In short: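 HepG2 cells (600/well) mixed with RealTime-Glo MT reagent, settled 5 h at 37 C/5% CO2 before compound addition. Nonlytic NanoLuc luminescence from viable-cell prosubstrate reduction read repeatedly during 40 h treatment at 37 C.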

[3] = qHTS RealTime-Glo MT Cell Viability Assay in HEK293 cells - 40 hour (AID 1224874); settings: RealTime-Glo luminescence; max response: stronger effect = lower value; further: nearly all actives have a fitted effect of over 50% in size; further: potency means the concentration at half of the fitted maximal effect
In short: (§1)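 600 cells/well were plated with the nonlytic NanoLuc/prosubstrate reagent, pre-incubated 5 h, then given 23 nL of compound in DMSO. Incubation at 37 C for 40 h, with luminescence from viable-cell-reduced substrate read repeatedly from 0 h.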

[4] = A CellTox Green Cytotoxicity Assay to monitor cytotoxicity in HEK293 cells - 24 hour (AID 1224875); further: nearly all actives have a fitted effect of over 45% in size; further: potency means the concentration at half of the fitted maximal effect; on activity change: series mostly up to about 77 µM
In short: (§2)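 HEK293 cells, 600/well, were preincubated 5 hours and then exposed to compounds at 37 C for up to 40 hours. A cell-impermeant cyanine dye staining dead-cell DNA was read by fluorescence at 0, 8, 16, 24, 32 and 40 h time points.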

[5] = A CellTox Green Cytotoxicity Assay to monitor cytotoxicity in HepG2 cells - 16 hour (AID 1224876); further: nearly all actives have a fitted effect of over 45% in size; further: potency means the concentration at half of the fitted maximal effect
In short: (§3)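 HepG2 cells, 600/well, preincubated 5 h with CellTox Green dye, then exposed to Tox21 compounds in DMSO at 37 C for up to 40 h. Dead-cell DNA fluorescence read at the indicated time point.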

[6] = qHTS RealTime-Glo MT Cell Viability Assay in HepG2 cells - 32 hour (AID 1224877); further: nearly all actives have a fitted effect of over 55% in size; further: potency means the concentration at half of the fitted maximal effect
In short: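 Compound treatment began 5 h after plating HepG2 cells (600/well) with NanoLuc luciferase and prosubstrate. Plates stayed at 37 C for 40 h; luminescence was captured at six time points, 0 h through 40 h.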

[7] = A CellTox Green Cytotoxicity Assay to monitor cytotoxicity in HepG2 cells - 40 hour (AID 1224879); further: nearly all actives have a fitted effect of over 40% in size; further: potency means the concentration at half of the fitted maximal effect
In short: as §3

[8] = qHTS RealTime-Glo MT Cell Viability Assay in HEK293 cells - 0 hour (AID 1224880); further: top concentration of the series differs between compounds; nearly all actives have a fitted effect of over 45% in size
In short: as §1

[9] = A CellTox Green Cytotoxicity Assay to monitor cytotoxicity in HEK293 cells - 32 hour (AID 1224881); further: nearly all actives have a fitted effect of over 40% in size; further: potency means the concentration at half of the fitted maximal effect
In short: as §2

[10] = A CellTox Green Cytotoxicity Assay to monitor cytotoxicity in HepG2 cells - 24 hour (AID 1224878); further: nearly all actives have a fitted effect of over 45% in size; further: potency means the concentration at half of the fitted maximal effect
In short: as §3
On the % scale 0 is the no-effect control and ±100 the full control effect.

C=CC(=C)CC/C=C(\C)CCC=C(C)C
inactive: activity change, negative = cytotoxicity [1] -2.14% [at 15.8 µM] | viability change, negative = cytotoxic [2] 1.83% [at 15.8 µM] | max response [3] -13.5% | activity change [4] 0.574% [at 15.8 µM, stronger effect = higher value] | cytotoxicity increase [5] 1.01% [at 15.8 µM] | activity change, negative = cytotoxic [6] -2.56% [at 15.8 µM] | cytotoxicity increase [7] -0.316% [at 15.8 µM] | activity change, negative = cytotoxicity [8] -0.65% [at 15.8 µM] | cytotoxicity increase [9] 1.9% [at 15.8 µM]

CCC(=O)OCCc1ccccc1
inactive: Potency [1] | Potency [2] | max response [3] 14% | Potency [4] | Potency [5] | Potency [6] | Potency [10] | Potency [7] | Potency [8] | Potency [9]

CCCCCCCCCCCCCCCC
inactive: Potency [1] | Potency [2] | max response [3] 15.7% | Potency [4] | Potency [5] | Potency [10] | Potency [7] | Potency [8]

CC(=O)Oc1ccc(C2(c3ccc(OC(C)=O)cc3)C(=O)Nc3ccccc32)cc1
inactive: Potency [1] | Potency [2] | max response [3] -6.95% | Potency [4] | Potency [5] | Potency [10] | Potency [7] | Potency [8]

CCCCCCCCCCCC(=O)N(CC)CC
inactive: Potency [1] | Potency [2] | max response [3] -24.4% | Potency [4] | Potency [5] | Potency [10] | Potency [7] | Potency [8] | Potency [9]

O=C=NCc1cccc(CN=C=O)c1
inactive: activity change, negative = cytotoxicity [1] 2.12% [at 15.8 µM] | viability change, negative = cytotoxic [2] 3.05% [at 15.8 µM] | max response [3] 3.93% | activity change [4] -11.7% [at 15.8 µM, stronger effect = higher value] | cytotoxicity increase [5] 2.28% [at 15.8 µM] | activity change, negative = cytotoxic [6] 0.5% [at 15.8 µM] | cytotoxicity increase [7] -0.536% [at 15.8 µM] | activity change, negative = cytotoxicity [8] 5.7% [at 15.8 µM] | cytotoxicity increase [9] -11.9% [at 15.8 µM]

CC(C)CCOCCC(C)C
inactive: Potency [1] | Potency [2] | max response [3] 7.57% | Potency [4] | Potency [5] | Potency [6] | Potency [7] | Potency [8] | Potency [9]

c1ccc(Nc2cccc3ccccc23)cc1
inactive: Potency [1] | Potency [2] | max response [3] -7.99% | Potency [4] | Potency [5] | Potency [6] | Potency [8] | Potency [9]

O=Cc1ccc(F)cc1
inactive: Potency [1] | Potency [2] | max response [3] 3.4% | Potency [4] | Potency [5] | Potency [6] | Potency [7] | Potency [8] | Potency [9]

CC(=O)OC1CCCCC1
inactive: Potency [1] | Potency [2] | max response [3] -7.58% | Potency [4] | Potency [5] | Potency [6] | Potency [7] | Potency [8] | Potency [9]

CCc1cccc(C)c1
inactive: Potency [1] | Potency [2] | max response [3] -0.877% | Potency [4] | Potency [5] | Potency [6] | Potency [7] | Potency [8]

CCCCCCCCCCCCCCNCCO
active: Potency [1] 21.3 µM | Potency [2] 19 µM | Potency [3] 12 µM | Potency [4] 19 µM | Potency [5] 10.7 µM | Potency [6] 10.7 µM | Potency [7] 7.56 µM | Potency [9] 19 µM

C=C/C=C/C=C/CCCCC
inactive: activity change, negative = cytotoxicity [1] 13.8% [at 15.8 µM] | viability change, negative = cytotoxic [2] -19.2% [at 15.8 µM] | max response [3] -0.0339% | activity change [4] 1.62% [at 15.8 µM, stronger effect = higher value] | cytotoxicity increase [5] -3.81% [at 15.8 µM] | activity change, negative = cytotoxic [6] 7.06% [at 15.8 µM] | cytotoxicity increase [7] -4.48% [at 15.8 µM] | activity change, negative = cytotoxicity [8] 0.841% [at 15.8 µM] | cytotoxicity increase [9] 13.2% [at 15.8 µM]

Nc1ccc2cc3ccc(N)cc3nc2c1
inactive: Potency [2] | Potency [8]
active: Potency [1] 6.16 µM and 9.52 µM | Potency [3] 436 nM and 2.13 µM | Potency [4] 43.6 µM and 21.3 µM | Potency [5] 49 µM and 21.3 µM | Potency [10] 49 µM and 23.9 µM | Potency [7] 49 µM and 21.3 µM | Potency [9] 43.6 µM and 21.3 µM

c1cc[nH]c1
inactive: Potency [1] | Potency [2] | max response [3] 10.9% | Potency [4] | Potency [5] | Potency [6] | Potency [10] | Potency [8]

CC1=C(/C=C/C(C)=C/C=C/C(C)=C/C(=O)Nc2ccc(O)cc2)C(C)(C)CCC1
inactive and 26.8 µM (active): Potency [6]
active: Potency [1] 796 nM and 477 nM | Potency [3] 893 nM and 425 nM | Potency [7] 50.2 µM and 23.9 µM
inactive: Potency [4] | Potency [5] | Potency [8] | Potency [9]
inactive and 23.9 µM (active): Potency [2]

— PubChem BioAssay (Tox21)
